# Measured values taken from PubChem BioAssay.
# Inconclusive results are not listed. Activity calls are given as the source filed them. Unless noted, no cut-off is given here; in the data, nearly all actives have AC50 up to about 26 µM.
# Tests used:
# [1] = viability loss in pontine glioma line – cell-based, SU-DIPG-XVII, MIPE5.0, CellTiter-Glo, qHTS, dose response (AID 1347060); details: CellTiter-Glo ATP luminescence;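 for AC50: cells exposed to compound for 48 hours before viability readout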
# [2] = viability loss in pontine glioma line – cell-based, SU-DIPG-XXV, MIPE5.0, CellTiter-Glo, qHTS, dose response (AID 1347065); details: CellTiter-Glo ATP luminescence;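 note: cells exposed to compound for 48 hours before ATP readout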
# [3] = JHH-DIPG-1 glioma cell viability, MIPE5.0 library, CellTiter-Glo luminescence, qHTS (AID 1347067); details: JHH-DIPG-1 glioma viability, CellTiter-Glo ATP luminescence;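 note: cells exposed to compound for 48 hours before readout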
# [4] = growth inhibition of DIPG cells – cell-based, MIPE5.0 library, qHTS (AID 1347068; cut-off not given, nearly all actives have IC50 up to about 30 µM;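 for IC50: cells exposed to compound for 48 hours before viability readout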); details: SU-DIPG-XXV viability
# [5] = viability loss with induced miR-34 in A549 – imaging, A549 dox-inducible miR-34, nuclei and caspase counts, primary screen (AID 1347080;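 active = compounds whose cell count with miR-34 switched on is under 0.7 times the count with it off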); details: A549 miR-34 inducible, Hoechst nuclei count, 48 h
# [6] = MELAS cybrid and Rieske KO viability enhancers – cell-based, MELAS cybrids, Rieske KO mouse fibroblasts, CellTiter-Glo, primary screen (AID 1508586;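 active = mean z-score across replicates of 1.96 or higher in either the MELAS or the Rieske mutant cell line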;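 note: z relative to plate mean and SD of compound and empty wells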); details: low glucose
smiles,measurement,setting,value
C=CC(=O)Nc1cccc(Nc2nc(Nc3ccc(Oc4ccnc(C(=O)NC)c4)cc3)ncc2F)c1,AC50,[1],10.5 µM (active)
same,AC50,[2],7.42 µM (active)
same,AC50,[3],14.8 µM (active)
same,IC50,[4],13.2 µM (active)
same,fold change,"[5]; stronger effect = lower value, cell number ratio, induced over uninduced",0.924 (inactive)
same,fold change,[5]; measured here: relative caspase fold change +Dox/-Dox,0.336
same,cell count,"[5]; measured here: total cells with miR-34 induction, stronger effect = lower value",4090
same,cell count,[5]; measured here: total cells without miR-34 induction,4430
same,z-score,"[6]; MELAS cybrid survival, CellTiter-Glo 48 h, stronger effect = higher value",1.34 (inactive)
same,z-score,"[6]; Rieske KO mouse fibroblast survival, CellTiter-Glo 72 h",1.7
Cc1nc2cccc(N)c2c(=O)n1C1CCC(=O)NC1=O (stereo not drawn),outcome,[1],inactive
same,outcome,[3],inactive
same,outcome,[4],inactive
C/C(=C\c1csc(C)n1)[C@@H]1C[C@@H]2O[C@]2(C)CCC[C@H](C)[C@H](O)[C@@H](C)C(=O)C(C)(C)[C@@H](O)CC(=O)N1,AC50,[1],0.0148 µM (active)
same,AC50,[2],0.0118 µM (active)
same,IC50,[4],3.32 µM (active)
O=C(/C=C/N1C[C@H]2C[C@@H]1CN2c1ccccn1)c1ccccc1O,outcome,[1],inactive
same,outcome,[3],inactive
